Many of the other results were omitted from the sample, so hits are more common in it than they were.
Dicer processing = blocks human Dicer maturation of pre-miR-21. Q9UPY3. cat-ELCCA pre-miR-21 Dicer processing, chemiluminescence; hits give high values. z-score at 25 µM. 47,000 compounds, 6% hits; in the data active = z-score above about 3, passing the limit was not always enough;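 note: plate controls were vehicle for no effect and no enzyme for full effect; higher signal means more uncleaved substrate so more Dicer inhibition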
Target sequence (Q9UPY3 whole entry, looked up): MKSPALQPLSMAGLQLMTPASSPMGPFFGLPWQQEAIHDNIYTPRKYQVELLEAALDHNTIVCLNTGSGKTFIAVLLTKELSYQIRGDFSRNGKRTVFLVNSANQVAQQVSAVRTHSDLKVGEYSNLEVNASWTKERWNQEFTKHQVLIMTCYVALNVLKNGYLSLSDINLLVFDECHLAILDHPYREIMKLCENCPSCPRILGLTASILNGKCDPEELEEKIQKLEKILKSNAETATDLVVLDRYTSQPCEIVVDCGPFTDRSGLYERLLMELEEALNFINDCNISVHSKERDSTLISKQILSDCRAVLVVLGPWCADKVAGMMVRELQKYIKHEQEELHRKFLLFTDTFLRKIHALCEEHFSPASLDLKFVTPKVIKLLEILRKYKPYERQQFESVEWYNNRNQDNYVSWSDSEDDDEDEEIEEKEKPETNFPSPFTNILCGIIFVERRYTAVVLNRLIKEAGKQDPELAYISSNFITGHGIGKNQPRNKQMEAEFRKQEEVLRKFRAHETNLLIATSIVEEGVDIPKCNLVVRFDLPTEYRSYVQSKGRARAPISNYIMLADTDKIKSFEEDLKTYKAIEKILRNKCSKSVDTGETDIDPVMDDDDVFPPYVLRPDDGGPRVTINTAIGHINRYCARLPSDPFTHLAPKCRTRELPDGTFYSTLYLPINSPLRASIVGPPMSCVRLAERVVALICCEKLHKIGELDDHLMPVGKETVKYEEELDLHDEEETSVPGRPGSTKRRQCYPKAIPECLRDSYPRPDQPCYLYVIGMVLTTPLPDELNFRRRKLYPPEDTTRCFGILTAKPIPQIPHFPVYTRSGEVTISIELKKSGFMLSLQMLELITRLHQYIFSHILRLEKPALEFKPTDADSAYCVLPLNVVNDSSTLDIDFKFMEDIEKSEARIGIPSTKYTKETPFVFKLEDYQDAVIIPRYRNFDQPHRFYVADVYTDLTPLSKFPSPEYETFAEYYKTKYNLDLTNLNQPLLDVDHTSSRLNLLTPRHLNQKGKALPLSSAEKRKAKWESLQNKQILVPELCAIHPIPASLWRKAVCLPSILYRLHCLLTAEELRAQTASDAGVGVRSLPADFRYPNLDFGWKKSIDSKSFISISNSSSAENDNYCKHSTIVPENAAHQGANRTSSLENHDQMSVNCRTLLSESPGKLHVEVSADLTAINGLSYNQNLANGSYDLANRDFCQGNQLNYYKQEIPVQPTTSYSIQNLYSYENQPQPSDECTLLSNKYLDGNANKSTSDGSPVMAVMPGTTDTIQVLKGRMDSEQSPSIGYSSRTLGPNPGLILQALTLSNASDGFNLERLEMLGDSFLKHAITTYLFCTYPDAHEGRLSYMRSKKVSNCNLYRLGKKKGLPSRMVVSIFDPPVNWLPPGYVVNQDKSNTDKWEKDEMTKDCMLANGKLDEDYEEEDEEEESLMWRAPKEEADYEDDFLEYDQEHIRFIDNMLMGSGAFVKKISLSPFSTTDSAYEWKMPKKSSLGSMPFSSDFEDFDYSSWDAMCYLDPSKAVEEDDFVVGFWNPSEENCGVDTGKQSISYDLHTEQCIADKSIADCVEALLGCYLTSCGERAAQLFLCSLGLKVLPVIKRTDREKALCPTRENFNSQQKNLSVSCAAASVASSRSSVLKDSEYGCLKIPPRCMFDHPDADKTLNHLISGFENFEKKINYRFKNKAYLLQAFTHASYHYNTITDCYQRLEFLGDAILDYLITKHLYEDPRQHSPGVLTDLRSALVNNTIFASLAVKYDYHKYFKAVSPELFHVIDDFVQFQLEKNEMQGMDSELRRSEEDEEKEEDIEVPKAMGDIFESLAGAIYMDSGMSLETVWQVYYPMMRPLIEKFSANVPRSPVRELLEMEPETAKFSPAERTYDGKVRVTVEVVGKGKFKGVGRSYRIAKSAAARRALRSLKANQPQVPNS
* hit, by the source's call.

SMILES	Dicer processing
CCOc1c(Br)cc(C2C(C(=O)OC)=C(C)NC3=C2C(=O)c2ccccc23)cc1OC (centres undefined)	1.67
CC(C)/C(=N\OC(=O)c1ccc(C(F)(F)F)cc1)c1ccccc1	-0.99
Cc1ccc2oc(-c3cccc(N)c3)nc2c1	1.5
COC(=O)c1cc([N+](=O)[O-])ccc1NC(C)=O	0.17
CCCCN(C(C)(C)C)S(=O)(=O)c1ccc(C)cc1	-0.36
CCC1(CC)Cc2ccccc2C2=C(C(=O)N3CCOCC3)C(=O)C(=O)N21	3.97*
O=C(CSc1n[nH]c(C(F)(F)F)n1)c1ccc2ccccc2c1	-0.23
CN(C)c1ccc(-c2nc3cc(N)ccc3o2)cc1	3.41*
O=C1C2C(c3ccc(F)cc3)OC3(C(=O)c4ccccc4C3=O)C2C(=O)N1Cc1ccccc1 (centres undefined)	-0.27
CS(=O)(=O)n1nccc1/C=C/c1cccs1	-0.15
O=C(CSc1nc2ccccc2[nH]1)N1CCc2ccccc21	3.06*
CC1CCCC(C)N1C(=O)c1cc2nc(-c3cccs3)cc(C(F)(F)F)n2n1 (centres undefined)	-0.7
Fc1ccc(NCc2cccnc2)cc1	3.2*
Fc1ccc(CN2C3=NCCCN3c3ccccc32)cc1	0.52
COc1cc(/C=N/Nc2nc3c(c(=O)n(Cc4ccccc4)c(=O)n3C)n2C)ccc1O	-0.04
Cc1cc(NC(=O)/C(C#N)=C/c2cc(Br)cs2)no1	0.43
CCN(CC)C(=O)CN(C#N)c1nc(C)cc(C)n1	2.89
COC(=O)c1ccc(C2c3c(oc4ccccc4c3=O)C(=O)N2c2ccc(C)cn2)cc1 (centres undefined)	0.93
Cn1c(=O)c2c(nc(N/N=C/c3c(Cl)cccc3Cl)n2Cc2ccccc2)n(C)c1=O	0.52
O=C(Nc1nccs1)C1COc2ccccc2O1 (centres undefined)	0.33
CN1CCN(C(=O)c2cnn3c2NC(c2ccc(Br)cc2)CC3C(F)(F)F)CC1 (centres undefined)	4.68*
COc1ccc(C2CC(=O)c3cnn(-c4nc(C)cc(C)n4)c3C2)cc1OC (centres undefined)	-0.72
Cc1ccc(-c2nc3ccccc3o2)cc1N	-0.44
O=C(NC(=S)Nc1c(Cl)cc(Cl)cc1Cl)c1ccccc1	-1.24
O=C(O)c1c[nH]c2ccc(S(=O)(=O)N3CCCCC3c3cccnc3)cc2c1=O (centres undefined)	-0.57
SMILES	Dicer processing
CSc1nsc(SCC(=O)N2CCCc3ccccc32)n1	-1.64
O=C1CCCC2=C1C(c1cccnc1)N(C(=O)c1ccccc1)c1ccccc1N2 (centres undefined)	0.27
CC(C)(C)c1ccc(OCc2nnc(N)s2)cc1	4.04*
CCC(C)N1C(=O)N(C)C2NC(=O)NC21 (centres undefined)	1.89
Cc1nn(C(=O)c2cc(C)n(-c3ccccc3)n2)c(C)c1Br	0.82
S=C(N/N=C/c1ccc(Cl)c(Cl)c1)NC1CC2CC1C1C=CCC21 (centres undefined)	0.09
COc1ccc(Cl)cc1N1C(=O)c2ccncc2C1=O	2.89
CCc1cc2c(=O)c(-c3nc4ccccc4[nH]3)coc2c(CN2CCCC(C)C2)c1O (centres undefined)	3.32*
CCC(=O)c1cc2c(cc1N)OCCO2	5.24
O=C1CCC(=O)N1CNc1cc(Cl)c(Cl)cc1Cl	1.55
CCOC(=O)c1cnc(NNC(=O)c2ccccc2C)nc1C(F)(F)F	2.1
Nc1c(Cl)cc(-c2noc(-c3cccs3)n2)cc1Cl	-1.79
O=C(Cc1ccc(Cl)cc1)c1ccc(O)cc1	0.6
O=C(NNC(=O)c1ccc(Oc2ccc(Cl)cc2)nc1)c1ccc(Cl)cc1	-0.55
O=C(NCc1ccccc1F)NC1CCCCC1	2.4
Cc1nnc(SCC(=O)Nc2sc3c(c2C(=O)OC(C)C)CCCC3)s1	0.07
CCn1c(CN2c3ccccc3Sc3ccccc32)n[nH]c1=S	0.6
CCCNC(=O)NCCN1CCNC1=O	-0.07
CCSCCOC(=O)C1=C(C)NC2=C(C(=O)CCC2)C1c1ccc(F)cc1 (centres undefined)	6.41*
Cc1cc2nc(-c3cccc(Br)c3)cc(C(F)(F)F)n2n1	-1.47
CCCOC(=O)C1=C(C)NC2=C(C(=O)CC(c3cccs3)C2)C1c1coc2ccc(C)cc2c1=O (centres undefined)	-0.42
CCSCCOC(=O)C1=C(C)NC2=C(C(=O)CCC2)C1c1ccc(CC)cc1 (centres undefined)	2.54
O=C(O)C1C2C=CC(O2)C1C(=O)NCc1ccncc1 (centres undefined)	-0.98
CSc1c(C#N)c(-c2cccs2)nn1C	-3.69
Cc1ccc(Cc2cn3cc(-c4ccccc4)nc3s2)cc1	-0.16
SMILES	Dicer processing
O=C(CC1(O)C(=O)N(Cc2ccccc2)c2ccccc21)c1ccc(Cl)cc1 (centres undefined)	3.05*
Cc1ccccc1CN1C(=O)C(O)(CC(=O)c2cccnc2)c2cc(Cl)ccc21 (centres undefined)	2.44
CC(C)c1ccc(OCCN2CCNCC2)cc1	-0.04
CSc1ssc(=Nc2ccc(C)c(Cl)c2)c1-c1ccccc1	-0.32
C#CCOc1ccc(C2C3=C(CC(C)(C)CC3=O)NC3=C2C(=O)CC(C)(C)C3)cc1	-1.73
COc1ccccc1Oc1coc2cc(O)ccc2c1=O	0.15
CCCCNC(=O)Oc1ccc2sc(=O)oc2c1	-1.01
CC(=O)Nc1ccc(S(=O)(=O)Nc2ccccc2N2CCOCC2)cc1Cl	2.23
O=C(NC(=S)NN1CCCCC1)c1csc([N+](=O)[O-])c1	2.16
Cn1nnnc1SCC(=O)NC1Cc2ccccc2C1	1.44
Cc1cc(C)nc(SCC(=O)c2ccc(O)c(O)c2)n1	3.15*
CC(=O)N1c2ccccc2NC2=C(C(=O)CC(C)(C)C2)C1c1cccc(Cl)c1 (centres undefined)	-2.22
COc1ccc(CN2CCN(Cc3ccc4c(c3)OCO4)CC2)c(OC)c1	0.19
O=C(O)COc1ccc2c(c1)oc(=O)c1ccccc12	0.04
COC(=O)C1=C(C)NC2=C(C(=O)CCC2)C1c1cn[nH]c1 (centres undefined)	0.23
CCn1c2ccccc2c2nnc(SCC(=O)Nc3nnc(C)s3)nc21	1.76
Cc1c(S(=O)(=O)c2ccc(Cl)cc2)csc1S(=O)(=O)N1CCCC1	3*
CCOC(=O)Cc1csc(-c2ncc(C(F)(F)F)cc2OCC)n1	0.44
CCC12CN3CC(CC)(CN(C1)C3c1ccccc1)C2=O (centres undefined)	5.52*
COc1cc(C)c(S(=O)(=O)N2CCN(Cc3ccc4c(c3)OCO4)CC2)cc1C	0.76
COc1ccc(OCCN)cc1	-0.31
COc1ccc(C(Nc2cccc(C)n2)c2ccc3cccnc3c2O)cc1 (centres undefined)	9.1*
O=C(Nc1nnc(SCCN2C(=O)c3ccccc3S2(=O)=O)s1)c1ccccc1	3.49*
COc1ccc(Sc2nc(C)c(-c3csc(C)n3)cc2C#N)cc1	-1.87
COC(=O)c1cc(=O)n(-c2cc(C(F)(F)F)cc(C(F)(F)F)c2)[nH]1	0.48
SMILES	Dicer processing
CCSCCOC(=O)C1=C(C)NC2=C(C(=O)CCC2)C1c1ccccc1OC(C)C (centres undefined)	1.12
CCOC(=O)c1c(NS(=O)(=O)c2ccc(OC)c(OC)c2)sc2c1CCC2	-1.27
C#CC(CC)(CC)NC(=O)Nc1ccccc1	0.08
COc1ccc(-c2noc(COc3ccc(Br)cc3)n2)cc1	4.08*
CC1CCc2c(sc3nnn(CC(=O)Nc4ccc(Cl)cc4)c(=O)c23)C1 (centres undefined)	3.58*
O=c1nc(Nc2ccccc2)oc2ccccc12	3.75*
CCCN1C(=O)C2(/C(=C(/O)c3ccc(C)c(F)c3)C(=O)C(=O)N2CCCOC)c2ccccc21 (centres undefined)	1.04
CCOC(=O)C1=C(C)Nc2nnnn2C1c1ccccc1Cl (centres undefined)	0.19
CN(C)c1ccc(C2=Nc3cccc4cccc(c34)N2)cc1	0.75
